We go through three compounds from PubChem BioAssay (EPA / NIEHS).

Assay [1] is described as follows: ATG_E_Box_CIS: Attagene CIS-FACTORIAL HepG2 Assay for human Enhancer Box (E-box) (AID 2282936). Conditions: HepG2 E-box cis-reporter transcription, actives raise or lower the signal. The method in brief: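 DMSO served as negative control and baseline for bidirectional fitting. Human hepatoma HepG2 cells, transiently transfected with cis-reporter constructs, were dosed 24 h; reporter mRNA read by RT-PCR and capillary electrophoresis.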

A short description of assay [2]: ATG_M_61_CIS: Attagene CIS-FACTORIAL HepG2 Assay for M61 Transcription Factor (Internal Marker) (AID 2282937). Conditions: HepG2 Attagene CIS-FACTORIAL M61 internal marker reporter; actives raise or lower the signal. The gist of the method: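 Endogenous transcription factor activity in HepG2 is read through transiently transfected cis-element reporter units. After 24 h dosing, RNA undergoes reverse transcription, PCR and primer extension with 6-FAM before capillary electrophoresis; DMSO-referenced bidirectional fit.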

Assay [3] is described as follows: ATG_EGR_CIS: Attagene CIS-FACTORIAL HepG2 Assay for human Early Growth Response 1 (EGR1) (AID 2282938). Conditions: HepG2 Attagene CIS-FACTORIAL EGR reporter mRNA; actives raise or lower the signal. The gist of the method:
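Activity is taken as induction or loss of reporter mRNA versus DMSO, fitted bidirectionally. Transcripts from cis-regulated reporter units in transiently transfected HepG2 were measured after 24 h by RT-PCR with capillary electrophoresis.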

The nature of assay [4]: ATG_M_19_CIS: Attagene CIS-FACTORIAL HepG2 Assay for M19 Transcription Factor (Internal Marker) (AID 2282939). Conditions: HepG2 Attagene CIS-FACTORIAL M19 internal marker reporter; actives raise or lower the signal. The method in brief: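 Chemical-treated HepG2 (24 h) with MRTU constructs; reporter transcripts detected by fluorescent RT-PCR fragment analysis on capillary electrophoresis. Internal background marker, DMSO as baseline.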

Assay [5] can be described thus: ATG_ERE_CIS: Attagene CIS-FACTORIAL HepG2 Assay for Estrogen Response Element (ERE) (AID 2282940). Conditions: HepG2 ERE cis-reporter, Attagene RNA transcript; actives raise or lower the signal. The gist of the method: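 Human liver cells (HepG2) bearing transiently transfected, promoter-regulated reporter units were exposed 24 h. Reporter mRNA induction was detected by capillary electrophoresis of labelled RT-PCR products and fitted bidirectionally to DMSO.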

A short description of assay [6]: ATG_Ets_CIS: Attagene CIS-FACTORIAL HepG2 Assay for human Erythroblast Transformation Specific (ETS) (AID 2282941). Conditions: HepG2 ETS cis-reporter transcription, actives raise or lower the signal. The method in brief: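 Human HepG2 hepatoma cells were transiently transfected with promoter-driven reporter constructs and treated for 24 hours. Reporter transcripts were quantified by RT-PCR with fluorescent primer extension; bidirectional curve fitting used DMSO as reference.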

The target of assay [7] is Hepatocyte nuclear factor 3-beta (Homo sapiens) (UniProt Q9Y261). Put plainly: ATG_FoxA2_CIS: Attagene CIS-FACTORIAL HepG2 Assay for human Forkhead box A2 (FOXA2) (AID 2282942). To be noted: HepG2 cis-reporter transcription factor activity, 24 h; actives raise or lower the signal. The gist of the method:
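Reporter transcript induction is measured by fluorescence after capillary electrophoresis of RT-PCR products from HepG2 cells exposed 24 h. Cis-regulated reporter units report endogenous factor activity; curves fitted both directions against DMSO.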

A short description of assay [8]: ATG_GATA_CIS: Attagene CIS-FACTORIAL HepG2 Assay for human GATA Binding Protein (AID 2282944). To be noted: HepG2 GATA cis-element reporter, Attagene multiplex mRNA; actives raise or lower the signal. The method in brief: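 Transfected cis-reporter HepG2 cells were treated with chemicals for 24 hours. Total RNA was then converted to cDNA, amplified with reporter-specific primers and analysed by fluorescent capillary electrophoresis, using DMSO-treated wells as baseline.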

Assay [9] is described as follows: ATG_GLI_CIS: Attagene CIS-FACTORIAL HepG2 Assay for human Zinc Finger Protein GLI1 (AID 2282945). Conditions: HepG2, Attagene cis-factorial reporter mRNA, GLI element; actives raise or lower the signal. The gist of the method:
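Bidirectional curve fits relative to DMSO, using reporter mRNA levels from RT-PCR plus capillary electrophoresis. Cells were HepG2 transiently carrying cis-regulated reporter constructs, harvested 24 h after dosing.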

For assay [10], the target named is Bile acid receptor (Homo sapiens) (UniProt Q96RI1). Kind of assay: ATG_IR1_CIS: Attagene CIS-FACTORIAL HepG2 Assay for human Nuclear Receptor Subfamily 1 Group H Member 4 (NR1H4), IR1 submotif (AID 2282946). Conditions: IR1 reporter transcription, actives raise or lower the signal. The method in brief: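 Cells (human HepG2) carry transiently transfected cis-promoter reporter transcription units. Compounds are incubated 24 h, total RNA is reverse-transcribed and amplified, and labelled fragments are resolved by capillary electrophoresis. Curves use DMSO as baseline.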
Bile acid receptor (Homo sapiens), sequence (Q96RI1 whole entry, looked up, the tested form may be a part): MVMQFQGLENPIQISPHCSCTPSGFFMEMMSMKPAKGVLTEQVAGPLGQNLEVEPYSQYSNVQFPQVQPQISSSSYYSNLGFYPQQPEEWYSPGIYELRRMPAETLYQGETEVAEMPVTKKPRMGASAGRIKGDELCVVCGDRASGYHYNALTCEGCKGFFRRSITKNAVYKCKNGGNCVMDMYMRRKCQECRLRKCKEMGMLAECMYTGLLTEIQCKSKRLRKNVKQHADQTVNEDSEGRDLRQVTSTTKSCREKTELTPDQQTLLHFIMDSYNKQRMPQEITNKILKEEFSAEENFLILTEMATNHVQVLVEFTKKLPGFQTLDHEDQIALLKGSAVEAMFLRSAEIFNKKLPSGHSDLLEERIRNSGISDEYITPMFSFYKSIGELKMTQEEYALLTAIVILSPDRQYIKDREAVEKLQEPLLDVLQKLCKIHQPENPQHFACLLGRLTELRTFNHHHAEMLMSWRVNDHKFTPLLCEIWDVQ

Assay [11] is described as follows: ATG_GRE_CIS: Attagene CIS-FACTORIAL HepG2 Assay for human Glucocorticoid Response Elements (GRE) (AID 2282947). Conditions: HepG2 GRE cis-reporter, Attagene multiplex mRNA; actives raise or lower the signal. The method in brief:
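Assay uses human hepatoma HepG2 cells transfected with cis-promoter reporter units, exposed 24 h. mRNA from reporters detected by RT-PCR plus capillary electrophoresis; DMSO serves as negative control and baseline.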

Assay [12] can be described thus: ATG_ISRE_CIS: Attagene CIS-FACTORIAL HepG2 Assay for human Interferon Regulatory Factor 1 (IRF1) binding to an Interferon-Stimulated Response Element (ISRE) (AID 2282948). To be noted: HepG2 ISRE cis-reporter (Attagene), mRNA transcription readout; actives raise or lower the signal. The method in brief: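 Cell-based cis-reporter assay; HepG2; 24 h exposure; reporter mRNA by RT-PCR plus capillary electrophoresis fluorescence; activity in either direction scored relative to DMSO.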

The nature of assay [13]: ATG_M_32_CIS: Attagene CIS-FACTORIAL HepG2 Assay for M32 Transcription Factor (Internal Marker) (AID 2282949).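 Also: background control marker of the multiplexed CIS panel rather than a real target.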 To be noted: HepG2 Attagene cis-factorial M32 reporter, mRNA; actives raise or lower the signal. The gist of the method: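 Internal background marker read-out: RT-PCR/capillary electrophoresis fluorescence of reporter transcripts from transiently transfected HepG2 cells after 24 h chemical exposure. Activity fitted bidirectionally relative to DMSO negative control.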

A short description of assay [14]: ATG_M_06_CIS: Attagene CIS-FACTORIAL HepG2 Assay for M06 Transcription Factor (Internal Marker) (AID 2282950). To be noted: HepG2 Attagene CIS-FACTORIAL M06 internal marker reporter; actives raise or lower the signal. The gist of the method: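 Cells (HepG2, transiently carrying cis-driven reporter units) receive chemical for 24 h before RNA isolation. Reporter cDNA is PCR-amplified, FAM-labelled by primer extension, HpaI-digested and sized on a capillary analyser.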

The target of assay [15] is Hypoxia-inducible factor 1-alpha (Homo sapiens) (UniProt Q16665). Kind of assay: ATG_HIF1a_CIS: Attagene CIS-FACTORIAL HepG2 Assay for human Hypoxia Inducible Factor 1 (HIF1A) (AID 2282951). To be noted: HepG2 Attagene cis-factorial HIF1a reporter transcription; actives raise or lower the signal. The method in brief:
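Fluorescence intensity of capillary-separated, 6-FAM-labelled reporter amplicons gives mRNA induction in HepG2 cells carrying transfected cis-promoter reporter units; cells exposed 24 h, responses fitted up or down from DMSO.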

The target of assay [16] is Hepatocyte nuclear factor 6 (Homo sapiens) (UniProt Q9UBC0). Put plainly: ATG_HNF6_CIS: Attagene CIS-FACTORIAL HepG2 Assay for human Hepatocyte Nuclear Factor 6 (HNF6) (AID 2282952). To be noted: HepG2 Attagene cis-factorial HNF6 reporter transcription; actives raise or lower the signal. The gist of the method:
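Reporter mRNA induction or loss in HepG2 after 24 h exposure; transient cis-MRTU transfection; fragments quantified by capillary electrophoresis; bidirectional analysis, DMSO as negative control.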

Assay [17] addresses Heat shock factor protein 1 (Homo sapiens) (UniProt Q00613). Put plainly: ATG_HSE_CIS: Attagene CIS-FACTORIAL HepG2 Assay for human Heat Shock Transcription Factor 1 (HSE) (AID 2282953). To be noted: HepG2 HSE cis-reporter, Attagene RNA transcription; actives raise or lower the signal. The method in brief:
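Liver-derived HepG2 cells carry transiently introduced multiple reporter units governed by cis promoters. Reporter RNA measured 24 h post-dose through reverse transcription, PCR amplification, fluorescent labelling and capillary electrophoresis, normalised to DMSO.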

The nature of assay [18]: ATG_MRE_CIS: Attagene CIS-FACTORIAL HepG2 Assay for human Metal Responsive Element (MRE) (AID 2282954). To be noted: HepG2 MRE cis-reporter transcription, Attagene multiplex; actives raise or lower the signal. The method in brief: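 After a 24 h chemical exposure, transiently transfected HepG2 cells yield RNA whose reporter sequences are amplified, FAM-labelled and sized by capillary electrophoresis. Curves are fitted bidirectionally relative to DMSO.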

Assay [19] in a line: ATG_PBREM_CIS: Attagene CIS-FACTORIAL HepG2 Assay for human Phenobarbital-responsive Enhancer Module (PBREM) (AID 2282955). Conditions: HepG2 PBREM cis-reporter, Attagene multiplexed transcription; actives raise or lower the signal. The method in brief:
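Cells were transfected with cis-element reporter units and treated for 24 h, after which RNA was extracted and reporter transcripts measured by RT-PCR and capillary electrophoresis.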

Assay [20] is described as follows: ATG_FoxO_CIS: Attagene CIS-FACTORIAL HepG2 Assay for human Forkhead box O (FoxO) (AID 2282943). Conditions: HepG2 Attagene cis-reporter, FoxO element, mRNA; actives raise or lower the signal. The method in brief: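 HepG2, transient MRTU transfection (cis element, endogenous TFs). Dose 24 h. TriZol RNA → oligo(dT) RT → PCR → 6-FAM primer extension → HpaI cut → CE. Gain/loss vs DMSO.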

Several values for one entry are separate records, joined by “and”; a condition that tells them apart may be missing. Identical values can stand only once. More than one record can exist for a structure, and the calls need not agree. Activity calls are given as the source filed them. The calls were made as follows: active = hit-call score of the fitted dose curve at least 0.9, where 1 is the maximum; inactive = score below 0.9.

Hepatocyte nuclear factor 6 (Homo sapiens), sequence (Q9UBC0 whole entry, looked up, the tested form may be a part): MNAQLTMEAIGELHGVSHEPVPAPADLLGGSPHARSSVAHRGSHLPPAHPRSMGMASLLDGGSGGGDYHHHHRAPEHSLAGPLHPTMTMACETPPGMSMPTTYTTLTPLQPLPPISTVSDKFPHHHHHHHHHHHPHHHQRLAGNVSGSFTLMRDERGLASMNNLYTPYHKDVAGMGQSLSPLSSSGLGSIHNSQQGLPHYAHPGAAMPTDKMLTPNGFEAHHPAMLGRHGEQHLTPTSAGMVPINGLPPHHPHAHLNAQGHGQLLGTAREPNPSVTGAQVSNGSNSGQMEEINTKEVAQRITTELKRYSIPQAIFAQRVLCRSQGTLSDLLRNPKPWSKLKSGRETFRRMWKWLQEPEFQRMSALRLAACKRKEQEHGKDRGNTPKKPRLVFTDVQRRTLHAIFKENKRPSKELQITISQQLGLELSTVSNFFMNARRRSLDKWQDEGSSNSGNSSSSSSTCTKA
Hepatocyte nuclear factor 3-beta (Homo sapiens), sequence (Q9Y261 whole entry, looked up): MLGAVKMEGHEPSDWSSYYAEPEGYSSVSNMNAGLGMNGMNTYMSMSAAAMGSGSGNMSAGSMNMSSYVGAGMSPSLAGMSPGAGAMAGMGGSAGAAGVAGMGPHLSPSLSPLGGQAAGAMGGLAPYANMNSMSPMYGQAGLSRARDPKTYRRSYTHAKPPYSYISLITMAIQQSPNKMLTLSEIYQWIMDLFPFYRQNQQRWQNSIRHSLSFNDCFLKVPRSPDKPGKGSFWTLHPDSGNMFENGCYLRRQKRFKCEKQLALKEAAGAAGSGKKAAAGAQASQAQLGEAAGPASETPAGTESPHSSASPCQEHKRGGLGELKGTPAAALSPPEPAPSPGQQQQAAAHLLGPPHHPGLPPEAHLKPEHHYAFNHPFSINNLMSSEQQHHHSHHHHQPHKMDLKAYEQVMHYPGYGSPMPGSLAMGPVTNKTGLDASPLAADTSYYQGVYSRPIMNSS
Hypoxia-inducible factor 1-alpha (Homo sapiens), sequence (Q16665 whole entry, looked up): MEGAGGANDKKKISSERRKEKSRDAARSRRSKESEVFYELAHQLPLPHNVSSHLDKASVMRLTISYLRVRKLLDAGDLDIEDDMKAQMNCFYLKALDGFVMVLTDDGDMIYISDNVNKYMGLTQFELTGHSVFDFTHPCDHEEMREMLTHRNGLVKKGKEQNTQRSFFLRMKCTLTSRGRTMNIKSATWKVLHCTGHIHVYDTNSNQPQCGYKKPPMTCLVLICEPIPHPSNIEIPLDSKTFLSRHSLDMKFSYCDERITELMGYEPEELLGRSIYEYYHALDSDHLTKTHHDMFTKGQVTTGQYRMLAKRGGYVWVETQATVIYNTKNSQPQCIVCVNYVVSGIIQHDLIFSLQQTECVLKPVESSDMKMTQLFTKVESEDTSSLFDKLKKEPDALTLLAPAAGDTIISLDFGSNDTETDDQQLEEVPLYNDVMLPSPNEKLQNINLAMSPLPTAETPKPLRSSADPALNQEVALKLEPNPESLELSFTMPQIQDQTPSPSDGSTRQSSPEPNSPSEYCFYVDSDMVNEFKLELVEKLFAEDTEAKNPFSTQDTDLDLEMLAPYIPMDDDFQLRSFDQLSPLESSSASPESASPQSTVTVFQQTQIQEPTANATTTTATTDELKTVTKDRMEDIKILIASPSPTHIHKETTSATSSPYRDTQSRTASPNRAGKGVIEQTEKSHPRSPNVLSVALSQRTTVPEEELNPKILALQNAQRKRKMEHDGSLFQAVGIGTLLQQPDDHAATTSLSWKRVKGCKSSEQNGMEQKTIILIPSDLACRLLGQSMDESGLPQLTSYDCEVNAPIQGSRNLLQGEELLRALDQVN
Heat shock factor protein 1 (Homo sapiens), sequence (Q00613 whole entry, looked up): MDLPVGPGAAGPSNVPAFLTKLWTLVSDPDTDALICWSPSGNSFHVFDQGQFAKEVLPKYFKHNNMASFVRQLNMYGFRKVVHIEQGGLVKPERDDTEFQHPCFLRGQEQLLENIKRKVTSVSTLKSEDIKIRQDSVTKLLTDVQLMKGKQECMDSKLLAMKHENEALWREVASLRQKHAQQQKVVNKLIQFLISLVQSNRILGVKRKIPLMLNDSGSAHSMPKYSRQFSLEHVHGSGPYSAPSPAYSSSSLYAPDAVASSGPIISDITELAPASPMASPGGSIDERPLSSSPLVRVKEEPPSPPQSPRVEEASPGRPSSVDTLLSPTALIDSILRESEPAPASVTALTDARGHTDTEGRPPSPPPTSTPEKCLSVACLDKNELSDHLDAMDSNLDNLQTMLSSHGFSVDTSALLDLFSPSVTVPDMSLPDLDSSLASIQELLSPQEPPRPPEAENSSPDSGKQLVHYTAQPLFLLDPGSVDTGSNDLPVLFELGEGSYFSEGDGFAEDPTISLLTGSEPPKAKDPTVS

With `CCOC(=O)O[C@H](C)OC(=O)c1ccc2c(c1)cc(C(=O)NC1CCN(C(C)C)CC1)n2Cc1cc(-c2ccc(Cl)s2)on1`, the outcome in assay [1], in [2], in assay [3], in assay [4], in [6] and in assay [7] was inactive. Moreover, the outcome in assay [8], in [9], in [10], in assay [11], in assay [12] and in assay [13] was inactive. In addition, the compound was called inactive in assay [14], in [16], in [17] and in assay [19]. In addition, the results for the AC50 in assay [5], in assay [15] and in [18] were 33 µM (active), 20.9 µM (active) and 51.1 µM (active), respectively.

Regarding `OCCO`, the outcome in assay [1], in assay [2], in [3], in assay [4], in assay [5] and in assay [6] was inactive. Further, the compound was classed as inactive in assay [7], in [8], in assay [9], in [10], in assay [12] and in assay [13]. Besides, the result in assay [14], in assay [16], in [17], in assay [18] and in assay [19] was inactive. Besides, the AC50 (as a rule, the concentration giving half of the maximal activity seen) in assay [15] was 51.2 µM (active).

Turning to `O=C1CCC(C2CCCCC2)CC1`, the AC50 was 185 µM (active) in assay [1]; 130 µM (active) in assay [3]; 131 µM (active) in assay [6]; 187 µM (active) in assay [8]; 151 µM (active) and 159 µM (active) in assay [10]; 134 µM (active) in [12]. Further, the AC50 in [15] is 0.821 µM (active); in assay [17], 150 µM (active); in assay [18], 100 µM (active) and 154 µM (active) and 114 µM (active). In addition, the outcome in [1], in assay [2], in assay [3], in [4], in assay [6] and in assay [7] was inactive. Also, the call in assay [20], in assay [8], in assay [9], in assay [10], in [11] and in [12] was inactive. The call in assay [13], in assay [14], in assay [15], in assay [16], in assay [17] and in [18] was inactive. In addition, the outcome in assay [19] was inactive.
